Experimental findings from PubChem BioAssay (Tox21) are described below.

A short description of assay [1]: Human pregnane X receptor (PXR) small molecule agonists, qHTS cell viability counter screen (AID 1346977). Note: nearly all actives have a fitted effect of over 50% in size. Note: potency is the fitted concentration of half-maximal effect. The method, boiled down: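 Tox21 qHTS format; PXR-Luc HepG2, 2,000/well, charcoal-stripped FBS 5%. Cpd exposure 24hr. Read: CellTiter-Fluor fluorescence, multiplexed with luciferase.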
(In qHTS, concentration-response curves come from the screen itself.)

Assay [2] can be described thus: Caspase-3/7 induction in HepG2 cells by small molecules, qHTS assay (AID 1346978). Note: nearly all actives have a fitted effect of over 15% in size. The method, boiled down:
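Wild-type HepG2 cells (2,000/well) were settled 5 h at 37 C, 5% CO2, then exposed to compounds in DMSO for 17 h. Caspase-3/7 activity was read by luminescence 30 min after adding Caspase-Glo 3/7 reagent at room temperature.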

A short description of assay [3]: Caspase-3/7 induction in CHO-K1 cells by small molecules, qHTS assay (AID 1346980). Note: nearly all actives have a fitted effect of over 15% in size. The method, boiled down:
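Wild-type cells were seeded at 1,500 per well and settled 5 hr at 37 C, 5% CO2, then exposed to DMSO-dissolved compounds for 17 hr. Caspase-Glo 3/7 reagent was added, and luminescence was read after 30min at room temperature.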

Assay [4] in a line: Caspase-3/7 induction in HepG2 cells by small molecules, qHTS cell viability counter screen (AID 1346981). Note: nearly all actives have a fitted effect of over 30% in size. Note: potency is the fitted concentration of half-maximal effect. The method, boiled down:
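Wild-type HepG2 cells (2,000/well) were allowed to settle for 5 hr at 37 C, 5% CO2, then dosed with compounds in DMSO by pin transfer. After 16 hr at 37 C, CellTiter-Fluor was added and fluorescence read 1 hr later.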

Assay [5] deals with Cytochrome P450 2D6 (Homo sapiens) (UniProt P10635). Description: Cytochrome P450 Family 2 Subfamily D Member 6 (CYP2D6) small molecule antagonists: luciferase reporter qHTS assay (AID 1671196). Note: nearly all actives have a fitted effect of over 50% in size. Note: potency is the fitted concentration of half-maximal effect. The method, boiled down:
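CYP2D6 enzyme–substrate mix was held with compound for 10 min at room temperature, then NADPH regeneration solution was added and the reaction ran 1 h at room temperature. Luciferin product was detected by luminescence after 20 min with detection reagent.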
On the technique in general: In a reporter assay the amount or activity of a reporter protein is the signal.

A short description of assay [6]: Caspase-3/7 induction in CHO-K1 cells by small molecules, qHTS cell viability counter screen (AID 1346979). Note: nearly all actives have a fitted effect of over 35% in size. Note: potency is the fitted concentration of half-maximal effect. The method, boiled down:
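CellTiter-Fluor viability check, qHTS format: wild-type CHO-K1, 16hr compound treatment, 1hr reagent incubation, fluorescence read.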

The target in assay [7] is Nuclear receptor subfamily 1 group I member 2 (Homo sapiens) (UniProt O75469). Description: Human pregnane X receptor (PXR) small molecule agonists, qHTS assay (AID 1346982). Note: nearly all actives have a fitted effect of over 35% in size. Note: potency is the fitted concentration of half-maximal effect. The method, boiled down: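 PXR-Luc HepG2 cells (CYP3A4 promoter-driven luciferase) were seeded in medium with 5% charcoal-stripped FBS, left 5 hr at 37 C, then exposed to compounds in DMSO for 24 hr. Luminescence was read after ONE-Glo addition.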
Sequence of Nuclear receptor subfamily 1 group I member 2 (Homo sapiens) (O75469 whole entry, looked up): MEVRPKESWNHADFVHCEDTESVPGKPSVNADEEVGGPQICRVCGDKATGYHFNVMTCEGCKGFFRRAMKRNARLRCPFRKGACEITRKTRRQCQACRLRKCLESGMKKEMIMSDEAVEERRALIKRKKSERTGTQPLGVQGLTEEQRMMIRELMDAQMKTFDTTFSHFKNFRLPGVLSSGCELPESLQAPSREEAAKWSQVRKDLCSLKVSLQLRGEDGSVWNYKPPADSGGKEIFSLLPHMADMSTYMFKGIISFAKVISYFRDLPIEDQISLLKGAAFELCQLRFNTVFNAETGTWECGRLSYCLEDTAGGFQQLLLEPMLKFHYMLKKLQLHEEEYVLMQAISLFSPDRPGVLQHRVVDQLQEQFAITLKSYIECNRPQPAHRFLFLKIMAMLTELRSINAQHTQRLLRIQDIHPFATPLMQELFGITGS

Assay [8] concerns the target Nuclear receptor subfamily 1 group I member 2 (Rattus norvegicus) (UniProt Q9R1A7). Description: Rat pregnane X receptor (rPXR) activation by small molecules, qHTS assay (AID 1346983). Note: nearly all actives have a fitted effect of over 20% in size. The note with it: rPXR luciferase reporter cells, One-Glo luminescence, 24 h; max activation: stronger effect = higher value. The method, boiled down:
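Cell-based rPXR luciferase reporter assay, 2,000 cells per well, rested 5hr at 37 C before compound addition in DMSO, then 24 hr at 37 C. One-Glo reagent was added and luminescence read after 30 min at room temperature.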

For assay [9], the target named is Nuclear receptor subfamily 1 group I member 2 (Homo sapiens) (UniProt O75469). Nature of the assay: CYP3A4 induction through human pregnane X receptor (PXR) by small molecules, qHTS assay (AID 1346984). Note: nearly all actives have a fitted effect of over 40% in size. The method, boiled down:
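DPX-2 cells (HepG2 co-transfected with PXR and CYP3A4 promoter-luciferase) treated with compounds 24 h at 37C; luciferin-IPA CYP3A4 substrate 3uM final added for 3 h, then One-Glo; luminescence read. qHTS format.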

For assay [10] the target is unchanged. Description: Human pregnane X receptor (PXR) activation by small molecules, qHTS assay (AID 1346985). Note: nearly all actives have a fitted effect of over 40% in size. The method, boiled down:
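DPX-2 cells (HepG2 co-transfected with a PXR response element and a CYP3A4-promoter luciferase construct) were seeded at 2,000 per well, rested 5 hr at 37C, then exposed to DMSO-dissolved compounds for 24 hr. Activation was read as luciferase luminescence.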

Values joined by “and” are separate entries in the source; they are usually repeats but may differ in a detail not shown here. Equal values may be shown once. Records with an inconclusive call do not appear. Where a structure was tested more than once in an assay, its records may differ in their call. Active and inactive are the calls of the source. Calls come from the whole dose curve; as a rule, active = well fitted curve in the direction sought with a large enough effect in the repeat runs; inconclusive = weak or mixed curves; inactive = no such curve, though single readings can be large; an effect the other way counts as inactive or inconclusive.
% is set by controls: 0 for no effect and ±100 for the full control effect.

Sequence of Cytochrome P450 2D6 (Homo sapiens) (P10635 whole entry, looked up): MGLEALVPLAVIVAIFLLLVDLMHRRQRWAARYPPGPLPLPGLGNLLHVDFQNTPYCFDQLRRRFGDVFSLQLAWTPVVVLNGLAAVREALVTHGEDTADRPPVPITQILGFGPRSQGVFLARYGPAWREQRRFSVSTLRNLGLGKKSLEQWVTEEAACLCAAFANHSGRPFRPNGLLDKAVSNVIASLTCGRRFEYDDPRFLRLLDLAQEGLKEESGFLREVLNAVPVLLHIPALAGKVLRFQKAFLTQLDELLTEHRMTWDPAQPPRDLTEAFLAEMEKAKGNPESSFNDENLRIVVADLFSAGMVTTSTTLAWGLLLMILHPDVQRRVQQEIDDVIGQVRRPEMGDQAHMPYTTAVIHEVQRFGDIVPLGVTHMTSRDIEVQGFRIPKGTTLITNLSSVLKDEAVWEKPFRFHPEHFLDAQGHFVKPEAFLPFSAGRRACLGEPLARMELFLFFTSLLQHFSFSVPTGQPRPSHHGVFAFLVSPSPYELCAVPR
Sequence of Nuclear receptor subfamily 1 group I member 2 (Rattus norvegicus) (Q9R1A7 whole entry, looked up): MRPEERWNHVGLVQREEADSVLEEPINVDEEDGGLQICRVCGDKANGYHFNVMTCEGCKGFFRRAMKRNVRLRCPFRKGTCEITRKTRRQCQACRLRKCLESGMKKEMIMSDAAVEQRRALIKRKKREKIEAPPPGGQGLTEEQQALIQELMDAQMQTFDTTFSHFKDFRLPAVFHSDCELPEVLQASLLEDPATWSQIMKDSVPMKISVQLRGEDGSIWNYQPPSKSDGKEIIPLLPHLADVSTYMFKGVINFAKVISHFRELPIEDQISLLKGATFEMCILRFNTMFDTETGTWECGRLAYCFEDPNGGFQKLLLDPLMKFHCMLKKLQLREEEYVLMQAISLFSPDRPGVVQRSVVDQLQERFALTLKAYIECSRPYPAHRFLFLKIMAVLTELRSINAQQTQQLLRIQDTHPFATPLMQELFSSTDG

In the case of `CC1(C)NC(=O)N(c2ccc([N+](=O)[O-])c(C(F)(F)F)c2)C1=O`, the Potency entry in [1], in assay [2], in [3], in assay [4] and in assay [5] was “inactive” each time.
In the case of `CCC(=O)O[C@H]1[C@H](O[C@@H]2[C@@H](C)[C@H](O[C@H]3C[C@@](C)(OC)[C@@H](O)[C@H](C)O3)[C@@H](C)C(=O)O[C@H](CC)[C@@](C)(O)[C@H](O)[C@@H](C)C(=O)[C@H](C)C[C@@]2(C)O)O[C@H](C)C[C@@H]1N(C)C`, the Potency in assay [1] was 36.1 µM (active) and inactive; in [7], 9.07 µM (active) and inactive. Besides, the Potency result in assay [2], in [6], in assay [3], in [4] and in assay [5] was “inactive” in each case.
With `O=C1CCc2ccccc2O1`, the Potency result in [1], in [6], in [3], in [4], in assay [7] and in assay [5] was “inactive” throughout.
In the case of `Nc1ccc(N)c(Cl)c1`, the Potency result in assay [2] and in assay [3] was “inactive” each time. Besides, the Potency in assay [4] is 68.5 µM (active); in [7] it was 21.6 µM (active) and 48.6 µM (active); in [5] it was 12.6 µM (active) and 22.4 µM (active).
For the compound `CC(C)(C)c1cccc(C(C)(C)C)c1O`, the Potency entry in assay [1], in assay [3] and in assay [4] was “inactive” throughout. For the same compound, the Potency is 59.8 µM (active) and inactive in [7]; 39 µM (active) and inactive in assay [5].
With `CCCCCCC(C)O` (configuration not stated), the Potency entry in assay [1], in assay [3], in [4], in [7] and in assay [5] was “inactive” in each case.
As for `CCCCCC=O`, the Potency entry in assay [1], in assay [6], in [3], in assay [4], in assay [7] and in assay [5] was “inactive” in each case.
On to `COc1ccc(-c2coc3cc(O)cc(O)c3c2=O)cc1`, for which the Potency result in assay [2] and in assay [3] was “inactive” throughout. The Potency in assay [6] was 69.1 µM (active); in [7], 30.9 µM (active) and 30.6 µM (active); in assay [5], 45.2 µM (active).
For `CC(=O)[C@H]1CC[C@H]2[C@@H]3CC=C4C[C@@H](O)CC[C@]4(C)[C@H]3CC[C@]12C`, the Potency entry in assay [1], in [6], in assay [3], in [4], in assay [9] and in assay [10] was “inactive” throughout. The Potency entry in [5] is “inactive”. Besides, in assay [7], the Potency was 24.3 µM (active) and 23.7 µM (active). The max activation in assay [8] was -3.68% (inactive).
Regarding `O=S1(=O)CCCO1`, the Potency result in assay [1], in assay [6], in assay [3], in assay [4], in [7] and in assay [5] was “inactive” in each case.
With `CC(=O)Oc1ccc(C(c2ccc(OC(C)=O)cc2)c2ccccn2)cc1`, the Potency entry in assay [1], in [3] and in assay [4] was “inactive” throughout. Also, the Potency is 54.2 µM (active) and inactive in assay [7]; 35.4 µM (active) and inactive in [5].
In the case of `CC(=O)O[C@]1(C(C)=O)CC[C@H]2[C@@H]3C=C(C)C4=CC(=O)CC[C@]4(C)[C@H]3CC[C@@]21C`, the Potency entry in assay [1], in assay [3], in assay [4], in assay [9], in [10] and in [5] was “inactive” throughout. Further, the figures for the Potency in assay [6] and in assay [7] were 68.6 µM (active) and 27.3 µM (active), respectively.
`CCCCCC1C(=O)CCC1CC(=O)OC` (configuration not stated): the Potency result in assay [1], in [3], in assay [4], in assay [7] and in assay [5] was “inactive” each time.
Take `Cc1ccc([N+](=O)[O-])c(C)c1`: the Potency entry in assay [1], in [6], in assay [3], in [4], in [7] and in [5] was “inactive” in each case.
As to `CC(=O)[C@@]1(O)CC[C@H]2[C@@H]3C[C@H](C)C4=CC(=O)C=C[C@]4(C)[C@@]3(F)[C@@H](O)C[C@@]21C`, the Potency result in assay [1], in assay [6], in assay [3], in assay [4], in assay [9] and in assay [10] was “inactive” throughout. Moreover, in assay [5], the Potency result was “inactive”. Also, the Potency in [7] is 15.4 µM (active).
With `Nc1cc([N+](=O)[O-])ccc1C(=O)O`, the Potency result in assay [1], in assay [6], in [3], in assay [4], in assay [7] and in assay [5] was “inactive” each time.
On to `Oc1c(Cl)ccc(Cl)c1Cl`, for which the Potency result in [1], in [6], in [3], in [4] and in assay [7] was “inactive” in each case. In addition, the Potency in assay [5] is 71 µM (active).
`Cc1ccc(/C(=C\CN2CCCC2)c2ccccn2)cc1`: the Potency entry in assay [2], in assay [6], in [3], in [4], in assay [7] and in assay [9] was “inactive” throughout. For the same compound, in assay [10], the Potency entry was “inactive”. Besides, in [8], the max activation was -1.02% (inactive).
For the compound `c1ccc2c(c1)ccc1ncccc12`, the Potency result in [1], in assay [6], in [3] and in assay [4] was “inactive” in each case. In addition, the Potency in [7] was 60.7 µM (active) and 61.1 µM (active); in assay [5], 7.91 µM (active).
On to `Cc1ccc(C(C)(C)C)c(O)c1`, for which the Potency entry in assay [1], in assay [3], in [4], in assay [7] and in assay [5] was “inactive” in each case.
